Among the data in ChEMBL document CHEMBL1157539, “Thousands of chemical starting points for antimalarial lead identification” (Nature, 2010) are Inhibition values, retold here.

Format in all cases: functional
Assay [1] has as its system Plasmodium falciparum. Kind of assay: GSK_TCMDC: Inhibition of Plasmodium falciparum 3D7 in whole red blood cells, using parasite LDH activity as an index of growth. Test compounds present at 2uM.
The test system of assay [2] is Plasmodium falciparum. Put plainly: GSK_TCMDC: Inhibition of Plasmodium falciparum Dd2 in whole red blood cells, using parasite LDH activity as an index of growth. Test compounds present at 2uM.
Assay [3] concerns HepG2. Kind of assay: GSK_TCMDC: Percent inhibition of human HepG2 cell line. Test compounds present at 10uM.

By Inhibition is commonly meant the change of the read-out against control, counted positive when it falls. The low end stands for little suppression, the high end for strong suppression. Take `Cl.c1ccc2c(NCCCCCCCNc3ccnc4ccccc34)ccnc2c1`: the results for the Inhibition in assay [1], in assay [2] and in assay [3] were 100%, 94% and 91%, respectively.
On to `CN(CCCCNC(=O)c1ccc(-c2ccccc2)cc1)C1CCc2c(O)cccc2C1.O=C(O)C(=O)O` (stereo not given), for which the Inhibition was determined as 100% in assay [1], 21% in assay [2] and 24% in assay [3].
In the case of `CCCOc1ccc(N2C(N)=NC(N)=NC2(C)C)cc1.Cl`, the Inhibition in assay [1] is listed as 97%; in assay [2], 2%; in assay [3], 1%.
As for `Cl.O=S(=O)(c1ccc(OCc2ccc(Cl)cc2)cc1)c1cc2c(cc1OCc1ccccc1)CCN(C1CCC1)CC2`, the Inhibition in assay [1] is on record as 89%; in assay [2], 13%; in assay [3], 17%.
The matching figures for `CCC[C@@H]([C@@H](CC1CCCCC1)C(=O)N[C@H](C(=O)Nc1nccs1)[C@@H](C)OCc1ccccc1)N(O)C=O`: 100%, 99% and 51%.
On to `CN1CCN(c2ccnc3ccc(NC(=O)Cc4ccc5ccccc5c4)cc23)CC1`, for which the Inhibition is listed as 100% in assay [1], 89% in assay [2] and 6% in assay [3].
In the case of `Cc1nc(-c2cccc(Nc3nccc(NCC(O)c4ccc(C(F)(F)F)cc4)n3)c2)cs1` (stereo not given), the Inhibition is recorded as 100% in assay [1], 99% in assay [2] and 33% in assay [3].
Turning to `COc1ccc(N2CCN(C(CNC(=O)C3CCCCC3)c3ccc4c(c3)OCO4)CC2)cc1` (stereo not given), the Inhibition in assay [1] stood at 92%; in assay [2], 83%; in assay [3], 1%.
Taken in the same sequence, the figures for `Cc1cc(=O)[nH]c(-n2nc(C)cc2NC(=O)C(c2ccccc2)c2ccccc2)n1` were 96%, 77% and 31%.
For `Cc1cccc(-c2nn(-c3ccccc3)c3[nH]c(=O)c(CN4CCSCC4)cc23)c1`, the Inhibition in assay [1] amounted to 98%; in assay [2] it was 98%; in assay [3], 0%.
`Cc1cc(C)n(Cc2ccc(C(=O)NCC3CCCCC3)cc2)n1`: the values for the Inhibition in assay [1], in assay [2] and in assay [3] were 95%, 1% and 0%, respectively.
In the case of `CC1CN(Cc2ccc(-c3ccc(-c4nc5cc(F)ccc5[nH]4)cc3)cc2)CC(C)O1.O=C(O)C(F)(F)F` (stereo not given), the values for the Inhibition in assay [1], in assay [2] and in assay [3] were 96%, 93% and 40%, respectively.
Taken in the same sequence, the figures for `Cc1cc(NC(=O)c2cccs2)ccc1OC1CCN(Cc2ccccc2)CC1.O=C(O)C(F)(F)F` were 95%, 91% and 10%.
Taken in the same sequence, the figures for `Cc1cc(N(C)C)nc(Nc2ccc(NC(=O)Nc3ccccc3)cc2)n1` were 100%, 100% and 10%.
In the case of `CC(C)(C)c1ccc2nccc(Nc3cccc(O)c3)c2c1`, the figures for the Inhibition in assay [1], in assay [2] and in assay [3] were 99%, 100% and 8%, respectively.
With `Cc1ccccc1C1CCN(C2CCC(NC(=O)c3ccc(-c4ccccc4F)o3)CC2)CC1` (stereo not given), the values for the Inhibition in assay [1], in assay [2] and in assay [3] were 99%, 66% and 42%, respectively.
Turning to `CCc1cn(CCCOC)c2ccc(C(=O)N[C@@H](Cc3ccccc3)[C@H](O)CNCc3cccc(C(F)(F)F)c3)cc12`, the Inhibition in assay [1] is listed as 93%; in assay [2] it was 78%; in assay [3], 8%.
`CCOc1cc(C(=O)NCc2ccc(Cl)c(Cl)c2)ccc1-c1nc2cc(Cl)ccc2[nH]1`: the results for the Inhibition in assay [1], in assay [2] and in assay [3] were 97%, 4% and 10%, respectively.
The matching figures for `Cl.N=C(N)NN=Cc1ccc2ccc3ccccc3c2c1`: 100%, 89% and 34%.
With `O=C(C=Cc1ccccc1)Nc1ccc(C#CC=Cc2ccc(NC(=O)C=Cc3ccccc3)cc2)cc1`, the Inhibition in assay [1] turned out to be 100%; in assay [2], 3%; in assay [3] it was 26%.
For the compound `CC(C)N1CCC(NCc2ccc(-c3ccc(Cl)cc3)cc2)CC1`, the figures for the Inhibition in assay [1], in assay [2] and in assay [3] were 99%, 48% and 50%, respectively.
Taken in the same sequence, the figures for `Cc1ccc(NC(=O)Cc2noc(CC3CCCN3C(=O)N[C@@H](C)c3ccccc3)n2)cc1` (stereo not given in full) were 95%, 90% and 1%.
Taken in the same sequence, the figures for `Cc1cc(-c2cnc(N)c(-c3ccc(N4CCN(C)CC4)nc3)c2)cc(C)c1O` were 91%, 33% and 0%.
Taken in the same sequence, the figures for `CCCC(=O)Nc1ccc(Nc2nc(C)cc(N3CCCC3)n2)cc1` were 100%, 46% and 31%.
Turning to `CC1CCCN(c2ccc(NC(=O)c3cccs3)cc2[N+](=O)[O-])C1` (stereo not given), the Inhibition in assay [1] turned out to be 96%; in assay [2] it was 96%; in assay [3], 14%.
In the case of `Clc1ccc2c(NN=Cc3cccnc3)ccnc2c1`, the Inhibition in assay [1] was 100%; in assay [2] it was 86%; in assay [3], 0%.
For the compound `CCc1c[nH]c2c(N3CCCS3(=O)=O)cc(C(=O)N[C@@H](Cc3ccccc3)[C@H](O)CNC(C)(C)c3cccc(C(F)(F)F)c3)cc12.O=CO`, the values for the Inhibition in assay [1], in assay [2] and in assay [3] were 97%, 99% and 20%, respectively.
Consider `Nc1nc(N)c2c(ccc3c2ccn3Cc2cc3c(cc2Cl)OCO3)n1`, for which the Inhibition in assay [1] came to 95%; in assay [2], 94%; in assay [3], 58%.
In the case of `Fc1ccc(C=NN=c2cc[nH]c3ccc(C(F)(F)F)cc23)cc1`, the Inhibition in assay [1] came to 90%; in assay [2], 6%; in assay [3], 22%.
Taken in the same sequence, the figures for `CCOc1ccc(C(=O)Nc2cc(Cl)ccc2O)cc1Cl` were 83%, 84% and 11%.
